Bioassay records as filed in PubChem.
Gal4-VP16 FLuc: counter-screen for ROR gamma inhibitors: Gal4-VP16 reporter; Drosophila S2 Gal4-VP16 UAS-luciferase, luminescence, 20 h; 310,000 tested, 3.5% active; Potency, µM (series often up to 53.6 µM), for inactives: at the top dose activity, negative = inhibition, actives largely listed as inhibitors; AID 2546;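 further: Gal4-VP16 expression switched on by copper sulfate through the metallothionein promoter; nearly all actives have a fitted effect of over 50% in size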
ELG1 repair inh: blocks ELG1-dependent DNA repair in HEK293T cells; 330,000 tested, 2.3% active; Potency, µM (top dose mostly 46.1 µM), inactives show at the top dose activity change, negative = inhibition, most hits filed as inhibitors; HEK293T ELG1-luciferase reporter, luminescence, 16 h; DNA damage induced by 5-fluorouridine; further: nearly all actives have a fitted effect of over 55% in size
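Quantitative HTS, concentration-response format. 2,000 cells/well co-treated with 5-fluorouridine and compound, 16 hr in 5% CO2 at 37 °C; ONE-Glo luminescence read after 30 min.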
RORgamma inh: blocks mouse ROR gamma transcriptional activity; P51450; Drosophila S2 Gal4-RORgamma UAS-luciferase reporter, 20 h; Potency, µM (top dose mostly 53.6 µM), without a hit: top-dose activity change, negative = inhibition, most hits filed as inhibitors; 310,000 tested, 5.4% active; AID 2551; further: nearly all actives have a fitted effect of over 60% in size
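Drosophila S2 cells stably expressing Gal4-DBD/mouse RORγ fusion under metallothionein promoter plus UAS-luciferase; compound 1 h, then 700 uM CuSO4 induction for 20 h at ambient temperature; inhibition read as reduced luminescence.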
TDP1 cell CPT: growth inhibition of DT40 Tdp1-/-;hTDP1 cells with camptothecin (screen for TDP1 inhibitors); chicken DT40 Tdp1-/-;hTDP1 cells + 20 nM CPT, ATP luminescence, 48 h; 420,000 tested, 12% active; Potency, µM (titrated, usually from 46.2 µM), inactives show at the highest dose activity change, negative = growth inhibition, hits mostly inhibitors; AID 686979; further: nearly all actives have a fitted effect of over 55% in size
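Chicken DT40 Tdp1-/- cells complemented with human TDP1, 400 cells/well, exposed to compounds plus 20 nM camptothecin for at least 48 h at 37 C; viability read as ATP content by CellTiter-Glo luminescence.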
TDP1 cell noCPT: qHTS for Inhibitors of human tyrosyl-DNA phosphodiesterase 1 (TDP1): qHTS in cells in absence of CPT | DT40 Tdp1-/- hTDP1 cells, no CPT, ATP luminescence, 48 h | Potency, µM (series often up to 46.2 µM), for inactives: at the top dose activity change, negative = growth inhibition, actives largely listed as inhibitors | 420,000 tested, 15% active | AID 686978, 2013; further: nearly all actives have a fitted effect of over 55% in size
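No-CPT arm: Tdp1-/-;hTDP1 DT40 cells (400/well) plus compounds, incubated ≥48 hr at 37 °C. Readout CellTiter-Glo luminescence.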
ALOX12 inh: ALOX12 (human) lipoxygenase inhibition | purified 12hLO, xylenol orange hydroperoxide absorbance | Potency, µM (highest dose often 108 µM), for the others: at the highest dose activity change, negative = inhibition, actives largely listed as inhibitors | 580,000 tested, 1.1% active
Target sequence (P18054 whole entry, looked up): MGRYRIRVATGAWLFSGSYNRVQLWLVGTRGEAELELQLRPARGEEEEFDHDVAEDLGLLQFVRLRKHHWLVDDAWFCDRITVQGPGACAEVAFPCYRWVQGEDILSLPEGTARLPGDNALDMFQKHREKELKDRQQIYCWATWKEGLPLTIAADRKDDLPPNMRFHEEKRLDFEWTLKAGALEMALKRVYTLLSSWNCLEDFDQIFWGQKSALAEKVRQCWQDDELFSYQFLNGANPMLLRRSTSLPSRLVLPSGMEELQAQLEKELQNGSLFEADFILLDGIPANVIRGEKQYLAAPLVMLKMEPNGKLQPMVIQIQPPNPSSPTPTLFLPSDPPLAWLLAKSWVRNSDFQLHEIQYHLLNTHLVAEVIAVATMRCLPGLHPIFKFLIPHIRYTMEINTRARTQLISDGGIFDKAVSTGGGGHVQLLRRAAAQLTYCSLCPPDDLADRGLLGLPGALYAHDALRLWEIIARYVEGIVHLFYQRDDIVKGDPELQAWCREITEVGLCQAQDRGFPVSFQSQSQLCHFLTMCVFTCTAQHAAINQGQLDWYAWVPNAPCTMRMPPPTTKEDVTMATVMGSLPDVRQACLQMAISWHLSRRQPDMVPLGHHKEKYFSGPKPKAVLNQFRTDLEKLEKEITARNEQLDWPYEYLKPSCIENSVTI
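Hydroperoxide product was detected by ferrous iron/xylenol orange as the 573 to 405 nm absorbance ratio. Arachidonic acid at 40 uM (final) was turned over for 30 min at room temperature by 150 nM human 12hLO, pH 7.0 Hepes buffer, after 15 min compound preincubation.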
Starred values were filed as active, the others as inactive; [ ] = dose if it differs, or a comment. Only some compounds are listed: those with a hit (about 15% of all), similar ones and a draw of the others. The call rests on the fitted dose curve; in most records, active means well fitted curve in the direction sought with a large enough effect; inconclusive means small, poorly fitted or top-dose-only effect, or another doubt; inactive means no such curve, though single readings can be large; an effect the other way counts as inactive or inconclusive. On the % scale 0 is the no-effect control and ±100 the full control effect; potency means the concentration at half of the fitted maximal effect.

For Cc1cccc(CNC[C@H]2Cn3c(-c4ccc(Cl)cc4)cnc3CO2)n1 the results were ALOX12 inh 35.9%[176 µM].
`CSC[C@H]1CN(Cc2ccccc2)C(=O)[C@@H]1CC(=O)Nc1ccccc1` gave TDP1 cell CPT 4.0%, TDP1 cell noCPT inconclusive and ALOX12 inh -6.1%.
CCC[C@H]1C[C@H]1C(=O)N1CCC2(CCC(=O)N(CC(N)=O)C2)CC1 was read as ALOX12 inh 21.0%.
`O=C(CSc1n[nH]c(-c2ccccc2)n1)c1ccc(O)c(O)c1` gave Gal4-VP16 FLuc -5.2%, ELG1 repair inh -4.7%, RORgamma inh -23.8%, TDP1 cell CPT inconclusive, TDP1 cell noCPT inconclusive and ALOX12 inh 2.51µM*.
Screening CCOC(=O)c1c(C)n(C)c2ccc(OCC(O)Cn3c(C)nc4ccccc43)cc12 (stereo not drawn) returned Gal4-VP16 FLuc -12.8%, ELG1 repair inh 11.6µM*, RORgamma inh -21.5%, TDP1 cell CPT inconclusive, TDP1 cell noCPT 18.4µM* and ALOX12 inh 22.8%.
`COC(=O)c1c(C)nn(-c2ccc(OC(F)(F)F)cc2)c1-c1snnc1C` gave Gal4-VP16 FLuc 5.7%, ELG1 repair inh inconclusive, RORgamma inh 28.1%, TDP1 cell CPT inconclusive, TDP1 cell noCPT 16.4µM* and ALOX12 inh -4.3%.
For CCCCNc1nc2sc3c(c2c(=O)n1-c1cccc(Cl)c1)CCN(C)C3 the results were Gal4-VP16 FLuc 1.1%, ELG1 repair inh inconclusive, RORgamma inh -4.9%, TDP1 cell CPT 20.6µM*, TDP1 cell noCPT 16.4µM* and ALOX12 inh -27.6%.
`O=C(CCCCN1CCCCC1)c1ccc2c(c1)Cc1ccccc1-2` gave Gal4-VP16 FLuc inconclusive, ELG1 repair inh 11.4%, RORgamma inh 12.6µM*, TDP1 cell CPT inconclusive, TDP1 cell noCPT 20.6µM* and ALOX12 inh -7.6%.
Screening COc1ccc(CN2C(=O)COC[C@H]2C(=O)Nc2cc(F)cc(F)c2)cc1OC returned ALOX12 inh -4.3%.
Cn1cc(Br)c(C(=O)Nc2sc3c(c2C(N)=O)CCCC3)n1 was read as Gal4-VP16 FLuc 18.0%, ELG1 repair inh inconclusive, RORgamma inh 29.0%, TDP1 cell CPT inconclusive, TDP1 cell noCPT 16.4µM* and ALOX12 inh -2.0%.
CCOc1ccc(CCNc2ccc3nnc(-c4ccccc4)n3n2)cc1OCC was read as Gal4-VP16 FLuc 0.4%, ELG1 repair inh inconclusive, RORgamma inh 30.0%, TDP1 cell CPT 16.4µM*, TDP1 cell noCPT inconclusive and ALOX12 inh -1.4%.
For C/C(=N\NC(=O)c1ccccc1[N+](=O)[O-])c1ccc(Br)s1 the results were Gal4-VP16 FLuc -10.8%, ELG1 repair inh -3.4%, RORgamma inh 19.0%, TDP1 cell CPT -11.2%, TDP1 cell noCPT inconclusive and ALOX12 inh -1.0%.
For Cc1ccc(-c2csc(N3CCN(CCCn4c(-c5ccncc5)nc5ccccc54)CC3)n2)cc1 the results were Gal4-VP16 FLuc -15.4%, ELG1 repair inh inconclusive, RORgamma inh -30.0%, TDP1 cell CPT 5.8µM*, TDP1 cell noCPT 3.66µM* and ALOX12 inh -0.4%.
Screening O=C(CSc1ccc(-c2nc3ccccc3[nH]2)cn1)Nc1ccc(S(=O)(=O)NC2CC2)cc1 returned Gal4-VP16 FLuc -24.0%, ELG1 repair inh 9.7%, RORgamma inh 44.4%, TDP1 cell CPT 25.9µM*, TDP1 cell noCPT 20.6µM* and ALOX12 inh 7.0%.
`CC(C)(C)c1cc(C=O)cc(C(C)(C)C)c1O` gave ALOX12 inh 2.4%.
Screening O=C1/C(=C/c2cccnc2)Oc2cc(OS(=O)(=O)c3ccc(F)cc3)ccc21 returned Gal4-VP16 FLuc -21.8%, ELG1 repair inh -25.3%, RORgamma inh 31.5%, TDP1 cell CPT 10.3µM*, TDP1 cell noCPT inconclusive and ALOX12 inh 6.1%.
COc1ccccc1NS(=O)(=O)c1cc(NC(=O)c2cnccn2)ccc1N1CCOCC1 was read as Gal4-VP16 FLuc -14.2%, ELG1 repair inh inconclusive, RORgamma inh 3.3%, TDP1 cell CPT -17.0%, TDP1 cell noCPT 0.0% and ALOX12 inh 10.9%.
COc1ccccc1-n1ccn2c(SCC(=O)N3CCN(c4ccccc4F)CC3)nnc2c1=O was read as ALOX12 inh -4.7%.
`CCc1sc(C(=O)Nc2ccccc2N2CCOCC2)cc1C` gave Gal4-VP16 FLuc inconclusive, ELG1 repair inh -9.9%, RORgamma inh 4.6%, TDP1 cell CPT 23.1µM*, TDP1 cell noCPT inconclusive and ALOX12 inh 8.9%.
For CCN1CCN(CCOc2ccc3c(=O)c(-c4ccccc4)c(C)oc3c2)CC1 the results were ALOX12 inh -9.8%.
For CCc1ccc(-c2nc3cc(NC(=O)c4cc5ccccc5cc4OC)ccc3o2)cc1 the results were TDP1 cell CPT inconclusive, TDP1 cell noCPT 13µM* and ALOX12 inh -5.8%.
CNC(=O)NC(=O)C(C)N(C)Cc1cccc(C#N)c1 (stereo not drawn) was read as ALOX12 inh 50.2%.
`C/C=C(\C)C(=O)NCCN1C2=NC[C@H](Cc3ccc(O)cc3)N2C[C@H]1Cc1ccc(O)cc1` gave Gal4-VP16 FLuc -4.0%, ELG1 repair inh -11.5%, RORgamma inh 22.2%, TDP1 cell CPT 4.5%, TDP1 cell noCPT -20.3% and ALOX12 inh -1.5%.
Screening COCC(=O)N[C@@H]1CN(CC2CC2)CC[C@@H]1c1nc(C)no1 returned ALOX12 inh 51.6%.
For O=C(NCC1CC1)c1cccc2c(-c3ccc(F)c(F)c3)coc12 the results were TDP1 cell CPT inconclusive, TDP1 cell noCPT inconclusive and ALOX12 inh -2.1%.
`C[C@H](O)[C@@H]1CN2CCc3c([nH]c4ccc(-c5ccc6c(c5)OCO6)cc34)[C@@H]2C[C@@H]1N(C)C(=O)Nc1cc(Cl)cc(Cl)c1` gave TDP1 cell CPT 4.11µM*, TDP1 cell noCPT 3.26µM* and ALOX12 inh -101.9%.
CCOc1cc(CNCCSc2nnnn2C)cc(Br)c1OCc1ccc(F)cc1 was read as Gal4-VP16 FLuc inconclusive, ELG1 repair inh -19.5%, RORgamma inh 25.9%, TDP1 cell CPT inconclusive, TDP1 cell noCPT inconclusive and ALOX12 inh -10.0%.
Screening CCc1c(C(=O)NCCc2cccc(C)c2)[nH]c(C)c1C(C)=O returned Gal4-VP16 FLuc -17.2%, ELG1 repair inh 22.0%, RORgamma inh 18.7%, TDP1 cell CPT 16.4µM*, TDP1 cell noCPT 10.3µM* and ALOX12 inh inconclusive.
Screening COc1ccc(S(=O)(=O)N2CCOCC2)cc1NC(=O)COC(=O)CC1CC2CCC1C2 (stereo not drawn) returned ELG1 repair inh 9.6%, TDP1 cell CPT -26.2%, TDP1 cell noCPT -5.6% and ALOX12 inh -10.3%.
COc1ccc(N(Cc2ccccc2)S(=O)(=O)c2cccc(C(=O)Nc3ccccn3)c2)cc1 was read as ELG1 repair inh -7.2%, TDP1 cell CPT inconclusive, TDP1 cell noCPT inconclusive and ALOX12 inh 200.6%.
